IL-1B inflam inh = blocks inflammasome-driven IL-1 beta release | THP-1 LPS/ATP IL-1B secretion, AlphaLISA, 16 h; stronger effect = lower value | activity change, % at 57.5 µM | 4.7% of 360,000 active | AID 743279; in the data active = activity change below about -50%; inconclusive = mostly about -30% to -49%
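Secreted IL-1B measured by AlphaLISA bead assay after 16 h compound exposure of THP-1 cells; compounds (final up to 57.5 uM) added 1 h before LPS (250 ng/mL) and ATP (1.25 mM) stimulation; lower signal means less secretion.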
DT40 TDP1 no CPT = qHTS for Inhibitors of human tyrosyl-DNA phosphodiesterase 1 (TDP1): qHTS in cells in absence of CPT | AID 686978, 2013 | Potency, µM (titrated, usually from 46.2 µM), for the others: at the highest dose activity change, negative = growth inhibition, most hits filed as inhibitors | DT40 Tdp1-/- hTDP1 cells, no CPT, ATP luminescence, 48 h | 15% of 420,000 active; also: potency is read from the fitted curve at half-maximal effect; nearly all actives have a fitted effect of over 55% in size
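Growth kinetics read by CellTiter-Glo luminescence after ≥48 hr at 37 °C. Cells: DT40 Tdp1-/- stably carrying human TDP1, 400 per well, compound exposure in the absence of CPT (DMSO vehicle).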
HT1080-NT tox = kills 2HG-producing HT-1080-NT fibrosarcoma cells; HT-1080-NT fibrosarcoma viability, CellTiter-Glo ATP luminescence, 48 h; Potency, µM (titrated, usually from 46.1 µM), inactives show at the highest dose activity, negative = less viability, hits mostly cytotoxic; 1.6% of 360,000 active; AID 686970;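 also: NT is the 2HG producing partner of a matched IDH1 knockdown line; potency is read from the fitted curve at half-maximal effect; 0% = DMSO-treated cells and -100% = media-only wells without cells; nearly all actives have a fitted effect of over 55% in size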
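A 48-hour cytotoxicity screen used HT-1080-NT cells plated 2 hours before compound delivery. ATP-based CellTiter-Glo luminescence measured viability, normalized to DMSO and no-cell controls.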
ELG1 repair inh = ELG1-dependent DNA repair inhibition. HEK293T ELG1-luciferase reporter, luminescence, 16 h; DNA damage induced by 5-fluorouridine. Potency, µM (titrated, usually from 46.1 µM), for inactives: at the top dose activity change, negative = inhibition, most hits filed as inhibitors. 2.3% of 330,000 active; also: potency is read from the fitted curve at half-maximal effect; nearly all actives have a fitted effect of over 55% in size
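Quantitative HTS, concentration-response format. 2,000 cells/well co-treated with 5-fluorouridine and compound, 16 hr in 5% CO2 at 37 °C; ONE-Glo luminescence read after 30 min.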
TDP1 cell CPT = DT40-hTDP1 cell growth loss with CPT | chicken DT40 Tdp1-/-;hTDP1 cells + 20 nM CPT, ATP luminescence, 48 h | Potency, µM (series often up to 46.2 µM), inactives show at the highest dose activity change, negative = growth inhibition, usual class: inhibitors | 12% of 420,000 active | AID 686979; also: potency is read from the fitted curve at half-maximal effect; nearly all actives have a fitted effect of over 55% in size
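Chicken DT40 Tdp1-/- cells stably complemented with human TDP1 were seeded at 400 cells/well in medium containing 20 nM camptothecin, exposed to pin-transferred compounds, and grown at 37 °C for at least 48 hr. Viability was read as ATP luminescence.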
HT1080 IDH1KD tx = toxicity to HT-1080 IDH1 knockdown cells (counter line). HT-1080 IDH1 knockdown viability, ATP luminescence, 48 h. 2% of 360,000 active. Potency, µM (highest dose often 46.1 µM), for the others: at the highest dose activity, negative = toxicity, actives largely listed as cytotoxic;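 also: potency is read from the fitted curve at half-maximal effect; 0% = DMSO wells and -100% = cell-free medium wells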
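Using the IDH1-knockdown HT-1080 line run in the same batch and compound series as the NT line, viability after 48 h at 37 °C was determined by CellTiter-Glo luminescence and expressed as % activity.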
Starred values were filed as active, the others as inactive; ? = inconclusive; . = no result given; [ ] = another dose, or the depositor's remark. The list is not random: actives were taken first. Their share in the collection is about 19%. Unless noted, calls follow the shape of the dose curve; as a rule, active = well fitted curve in the direction sought with a large enough effect; inconclusive = small, poorly fitted or top-dose-only effect, or another doubt; inactive = no such curve, though single readings can be large; an effect the other way counts as inactive or inconclusive. Unless noted, % is scaled to controls: 0 for no effect and ±100 for the full control effect.

SMILES | IL-1B inflam inh | DT40 TDP1 no CPT | HT1080-NT tox | ELG1 repair inh | TDP1 cell CPT | HT1080 IDH1KD tx
COC(=O)C1=C(c2cccc(OCc3ccccc3)c2)C[C@@H]2CC[C@H]1N2C(=O)NCc1cccc(F)c1 | -15 | ? | ? | ? | ? | -23%
COC(=O)C1=C(c2cccc(C#N)c2)C[C@@H]2CC[C@H]1N2C(=O)NC1CCCCC1 | 4 | ? | -5% | 18% | ? | -2%
CCOC(=O)[C@]12Cc3cc(OC)ccc3[C@H]1N(CC(=O)OC)C(=O)c1ccccc12 | 32 | -29% | 5% | . | -17% | 5%
O=C1NCN(c2ccccc2)C12CCN(C(CCc1ccccc1)c1nnnn1-c1ccc3c(c1)OCCO3)CC2 (configuration not stated) | -18 | -113% | ? | . | ? | -29%
CC12CN3CCN(C1)CC(C)(C3)C2=NN | . | -19% | 24% | 7% | 13% | 17%
COC(=O)C1=C(c2cccc(C#N)c2)C[C@@H]2CC[C@H]1N2C(=O)NCCOc1ccccc1Cl | -4 | 16µM* | 6% | 3% | 18µM* | 5%
COc1cc([C@@H]2c3cc4c(cc3C[C@H]3COC(=O)[C@@H]32)OCO4)cc(OC)c1O | . | 0.032µM* | . | . | 0.071µM* | .
Cc1ccc(Cn2cccc(C(=O)Nc3ccc4c(c3)OCO4)c2=O)cc1 | . | -17% | . | . | -24% | .
CCC(=NCc1ccco1)c1c(O)n(-c2ccccc2C)c(=O)[nH]c1=O | -13 | -13% | -1% | 0% | -6% | -1%
COc1cc(O)c(C(=O)O)c(-c2cc(O)c(O)cc2C)c1 | 27 | 16µM* | -2% | 2% | 4.6µM* | 3%
CC1N=C(c2ccccc2)c2cc(Br)ccc2NC1=O (configuration not stated) | 18 | 18µM* | 4% | -4% | ? | 2%
C[C@H](N)Cc1c[nH]c2ccc(O)cc12 | . | -26% | . | . | -7% | .
NCCc1cccc(O)c1 | . | -12% | . | . | -8% | .
Cc1nc2cc(C(F)(F)F)ccc2n1C1CCN(Cc2nnnn2Cc2ccc3c(c2)OCO3)CC1 | -71* | 16µM* | 23µM* | 6.5µM* | 29µM* | 29µM*
NC(=O)c1c(NC(=O)c2ccc(S(=O)(=O)N(CCCl)CCCl)cc2)sc2c1CCCCC2 | 33 | 15µM* | 3% | -8% | 10µM* | 1%
CCC(=NCc1ccc(F)cc1)c1c(O)n(C)c(=O)n(C)c1=O | -14 | 18µM* | -1% | 7.9µM* | 23µM* | -20%
Cc1c(C(=O)N2CCC3(CC2)OCCO3)sc2ncnc(N3CCN(c4ccccn4)CC3)c12 | -81* | 16µM* | 0% | 3.7µM* | 21µM* | 7%
CN1CCCC2(CCN(C(=O)c3ccncc3)CC2)C1 | . | 4% | . | . | -2% | .
CC1CN1c1cc2c(c3c1ccn3C)C1CCC2C1 (configuration not stated) | 22 | 8.2µM* | 0% | . | 7.3µM* | 5%
CNc1ccc2oc(C[C@H]3O[C@@]4(CC[C@H]3C)O[C@H]([C@H](C)C(=O)c3ccc[nH]3)[C@H](C)C[C@H]4C)nc2c1C(=O)O | 39 | 0.18µM* | 1.5µM* | 5.8µM* | 0.026µM* | 2.1µM*

Compound activity as filed in PubChem.
